The results in this text go back to article PMC7862700, “An all-to-all approach to the identification of sequence-specific readers for epigenetic DNA modifications on cytosine”.

Common to all, as to experiment: DAPPL (digital affinity profiling via proximity ligation, sequencing); 10 mM Tris-HCl pH 7.5, 50 mM NaCl, 1 mM DTT, 4% glycerol, room temperature, 30 min; GST-TFs on glutathione beads, 16-mer random dsDNA library, 0.1% formaldehyde crosslink after washing; high values mean tight binding
One test has as its target T1, FEV (Homo sapiens, UniProt Q99581 1-238).
T1 sequence: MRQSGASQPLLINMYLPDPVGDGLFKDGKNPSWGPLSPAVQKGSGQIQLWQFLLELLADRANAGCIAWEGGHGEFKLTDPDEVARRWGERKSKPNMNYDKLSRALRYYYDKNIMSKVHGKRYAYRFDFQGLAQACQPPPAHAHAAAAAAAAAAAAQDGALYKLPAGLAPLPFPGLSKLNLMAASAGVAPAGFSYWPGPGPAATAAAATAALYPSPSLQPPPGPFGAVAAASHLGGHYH
The note with it: protein: recombinant; tags: N-terminal GST; dsDNA, one strand shown. In short, it runs like this: (§1)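 Human transcription factors fused to GST were expressed in yeast, captured on glutathione beads, given DNA barcodes and pooled with a GST-only negative control. Pools were incubated with 200 nmole of a 16-mer random double-stranded DNA library in Tris/NaCl/DTT/glycerol buffer at room temperature for 30 min. They were then washed, crosslinked with 0.1% formaldehyde, proximity-ligated (BsaI/T4 ligase, 1 h, 37 °C), PCR-amplified and sequenced on an Illumina NextSeq500. Binding signal is each 6-mer's read frequency for a factor divided by its frequency for the GST control.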

For another test, the target named is ETV5 (Homo sapiens, UniProt P41161 1-510). The note with it: protein: recombinant; tags: N-terminal GST; dsDNA, one strand shown. Put shortly: as §1
A further test addresses HSF1 (Homo sapiens, UniProt Q00613 1-529). The note with it: protein: recombinant; tags: N-terminal GST; chain copies: 3; dsDNA, one strand shown. Put shortly:
as §1

Another test addresses T2, SPIC (Homo sapiens, UniProt Q8N5J4 1-248).
T2 sequence: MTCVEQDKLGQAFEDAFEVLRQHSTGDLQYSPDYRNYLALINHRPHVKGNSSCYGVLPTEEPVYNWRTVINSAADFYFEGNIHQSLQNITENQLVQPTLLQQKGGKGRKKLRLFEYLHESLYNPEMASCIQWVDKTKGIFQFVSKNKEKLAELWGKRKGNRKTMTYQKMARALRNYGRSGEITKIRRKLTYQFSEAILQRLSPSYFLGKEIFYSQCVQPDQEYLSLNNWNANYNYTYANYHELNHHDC
Particulars: protein: recombinant; tags: N-terminal GST; dsDNA, one strand shown. In short, it runs like this: as §1

The target of another test is ELF4 (Homo sapiens, UniProt Q99607 1-663). The note with it: protein: recombinant; tags: N-terminal GST; dsDNA, one strand shown. Put shortly: as §1
Another test has as its target T3, ELK4 (Homo sapiens, UniProt P28324-2 1-405).
T3 sequence: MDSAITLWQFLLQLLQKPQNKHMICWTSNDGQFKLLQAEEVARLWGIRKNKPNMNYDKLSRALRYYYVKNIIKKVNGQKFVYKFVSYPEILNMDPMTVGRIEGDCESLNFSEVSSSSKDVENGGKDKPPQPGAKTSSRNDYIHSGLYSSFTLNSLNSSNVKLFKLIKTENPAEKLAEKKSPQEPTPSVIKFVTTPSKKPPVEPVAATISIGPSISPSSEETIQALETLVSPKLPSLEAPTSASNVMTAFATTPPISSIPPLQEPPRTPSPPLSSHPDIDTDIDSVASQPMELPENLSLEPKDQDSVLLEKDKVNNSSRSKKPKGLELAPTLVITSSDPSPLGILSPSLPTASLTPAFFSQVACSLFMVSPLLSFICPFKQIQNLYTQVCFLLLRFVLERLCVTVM
Particulars: protein: recombinant; tags: N-terminal GST; dsDNA, one strand shown. In short, it runs like this:
as §1

Another test addresses T4, ETV2 (Homo sapiens, UniProt O00321 1-342).
T4 sequence: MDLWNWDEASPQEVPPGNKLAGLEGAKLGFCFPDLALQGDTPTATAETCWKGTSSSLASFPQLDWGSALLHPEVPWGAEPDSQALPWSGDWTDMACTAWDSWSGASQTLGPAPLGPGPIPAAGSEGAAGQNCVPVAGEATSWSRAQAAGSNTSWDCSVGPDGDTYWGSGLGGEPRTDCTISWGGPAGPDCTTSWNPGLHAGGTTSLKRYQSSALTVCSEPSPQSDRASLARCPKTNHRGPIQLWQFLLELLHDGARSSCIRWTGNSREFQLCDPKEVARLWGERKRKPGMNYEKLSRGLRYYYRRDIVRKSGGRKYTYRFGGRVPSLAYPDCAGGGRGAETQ
Particulars: protein: recombinant; tags: N-terminal GST; dsDNA, one strand shown. In short, it runs like this:
as §1

Another test addresses T5, ELF3 (Homo sapiens, UniProt P78545 1-371).
T5 sequence: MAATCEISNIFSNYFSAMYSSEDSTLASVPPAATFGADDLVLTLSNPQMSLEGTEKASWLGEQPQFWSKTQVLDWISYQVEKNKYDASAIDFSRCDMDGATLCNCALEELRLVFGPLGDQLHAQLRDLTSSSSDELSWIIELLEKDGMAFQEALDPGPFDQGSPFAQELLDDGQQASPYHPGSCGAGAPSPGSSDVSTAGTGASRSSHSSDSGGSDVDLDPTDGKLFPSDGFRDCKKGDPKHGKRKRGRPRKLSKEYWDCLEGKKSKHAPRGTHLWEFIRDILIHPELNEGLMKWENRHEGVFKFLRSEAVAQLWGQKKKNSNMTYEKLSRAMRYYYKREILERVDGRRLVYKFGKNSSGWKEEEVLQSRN
The note with it: protein: recombinant; tags: N-terminal GST; dsDNA, one strand shown. Put shortly:
as §1

Another test has as its target ETV1 (Homo sapiens, UniProt P50549 1-477). Particulars: protein: recombinant; tags: N-terminal GST; dsDNA, one strand shown. In short, it runs like this: as §1

Chain of ELF4 (Q99607 whole entry): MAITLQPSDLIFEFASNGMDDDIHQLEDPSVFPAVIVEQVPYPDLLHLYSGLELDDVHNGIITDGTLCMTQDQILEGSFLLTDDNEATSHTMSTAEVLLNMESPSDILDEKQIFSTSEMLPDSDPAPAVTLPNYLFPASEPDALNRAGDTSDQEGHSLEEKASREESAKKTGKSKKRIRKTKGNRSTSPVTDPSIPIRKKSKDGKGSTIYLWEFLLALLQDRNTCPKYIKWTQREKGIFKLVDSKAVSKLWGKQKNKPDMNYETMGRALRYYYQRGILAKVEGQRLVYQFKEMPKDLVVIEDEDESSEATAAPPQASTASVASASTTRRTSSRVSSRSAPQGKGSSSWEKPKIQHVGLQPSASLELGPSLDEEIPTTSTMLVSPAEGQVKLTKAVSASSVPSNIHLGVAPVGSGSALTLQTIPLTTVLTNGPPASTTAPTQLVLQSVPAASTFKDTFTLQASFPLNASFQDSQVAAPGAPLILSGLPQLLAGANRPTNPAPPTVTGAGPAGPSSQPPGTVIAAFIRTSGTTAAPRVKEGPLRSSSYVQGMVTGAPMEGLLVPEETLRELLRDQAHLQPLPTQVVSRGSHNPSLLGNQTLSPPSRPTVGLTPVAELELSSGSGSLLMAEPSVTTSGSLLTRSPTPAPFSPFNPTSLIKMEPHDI
Chain of HSF1 (Q00613 whole entry): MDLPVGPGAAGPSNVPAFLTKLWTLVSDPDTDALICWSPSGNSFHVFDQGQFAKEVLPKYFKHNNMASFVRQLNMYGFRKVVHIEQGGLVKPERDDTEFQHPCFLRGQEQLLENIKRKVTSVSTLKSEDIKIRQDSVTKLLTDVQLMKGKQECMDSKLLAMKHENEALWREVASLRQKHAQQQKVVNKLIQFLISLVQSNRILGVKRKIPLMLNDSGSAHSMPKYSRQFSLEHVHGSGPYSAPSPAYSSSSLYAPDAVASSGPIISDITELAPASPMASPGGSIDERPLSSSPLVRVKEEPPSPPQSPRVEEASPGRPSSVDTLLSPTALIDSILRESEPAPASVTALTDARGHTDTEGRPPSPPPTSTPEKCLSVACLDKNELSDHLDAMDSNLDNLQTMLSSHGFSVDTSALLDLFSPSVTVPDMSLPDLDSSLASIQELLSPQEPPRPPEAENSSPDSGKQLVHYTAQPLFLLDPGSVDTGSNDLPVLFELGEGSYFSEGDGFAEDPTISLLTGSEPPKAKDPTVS
Chain of ETV5 (P41161 whole entry): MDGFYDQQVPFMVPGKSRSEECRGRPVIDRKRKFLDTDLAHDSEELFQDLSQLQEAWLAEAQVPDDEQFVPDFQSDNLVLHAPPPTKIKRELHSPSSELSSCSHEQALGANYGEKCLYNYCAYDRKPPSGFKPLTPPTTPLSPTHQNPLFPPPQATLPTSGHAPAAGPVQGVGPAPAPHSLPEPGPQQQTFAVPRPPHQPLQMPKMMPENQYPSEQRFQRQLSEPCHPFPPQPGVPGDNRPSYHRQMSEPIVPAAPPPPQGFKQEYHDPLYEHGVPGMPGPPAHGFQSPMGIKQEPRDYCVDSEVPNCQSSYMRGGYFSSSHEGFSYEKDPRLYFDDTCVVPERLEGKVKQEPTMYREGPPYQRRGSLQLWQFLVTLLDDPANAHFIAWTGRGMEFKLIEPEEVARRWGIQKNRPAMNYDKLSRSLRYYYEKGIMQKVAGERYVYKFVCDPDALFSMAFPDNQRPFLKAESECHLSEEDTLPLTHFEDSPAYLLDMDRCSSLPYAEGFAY
Chain of ETV1 (P50549 whole entry): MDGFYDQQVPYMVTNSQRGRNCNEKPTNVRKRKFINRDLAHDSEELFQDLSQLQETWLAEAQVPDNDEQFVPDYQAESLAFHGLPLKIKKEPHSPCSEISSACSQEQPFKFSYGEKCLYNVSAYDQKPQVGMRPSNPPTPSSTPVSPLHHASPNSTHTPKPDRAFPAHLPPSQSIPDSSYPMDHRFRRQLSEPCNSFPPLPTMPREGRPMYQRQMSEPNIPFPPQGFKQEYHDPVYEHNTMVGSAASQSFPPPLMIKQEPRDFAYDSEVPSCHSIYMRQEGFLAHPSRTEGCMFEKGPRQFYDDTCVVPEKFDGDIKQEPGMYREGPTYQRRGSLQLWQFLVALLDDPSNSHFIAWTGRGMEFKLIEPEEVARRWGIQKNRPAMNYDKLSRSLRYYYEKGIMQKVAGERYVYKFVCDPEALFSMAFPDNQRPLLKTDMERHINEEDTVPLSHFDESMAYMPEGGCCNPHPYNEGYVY

With GGAAAA, the binding signal with FEV was 1.2 fold enrichment (6-mer frequency, TF over GST control); in the test with ETV5 it was 1.32 fold enrichment (6-mer frequency, TF over GST control); in the test with HSF1 it was 1.62 fold enrichment (6-mer frequency, TF over GST control); with SPIC, 1.29 fold enrichment (6-mer frequency, TF over GST control); in the test with ELF4, 1.19 fold enrichment (6-mer frequency, TF over GST control); in the test with ELK4, 1.01 fold enrichment (6-mer frequency, TF over GST control). Moreover, the binding signal with ETV2 is 1.22 fold enrichment (6-mer frequency, TF over GST control); with ELF3, 1.39 fold enrichment (6-mer frequency, TF over GST control); with ETV1, 1.27 fold enrichment (6-mer frequency, TF over GST control).
With GAAGCA, the binding signal was 1.29 fold enrichment (6-mer frequency, TF over GST control) in the test with FEV; 1.41 fold enrichment (6-mer frequency, TF over GST control) in the test with ETV5; 1.06 fold enrichment (6-mer frequency, TF over GST control) with HSF1; 1.19 fold enrichment (6-mer frequency, TF over GST control) with SPIC; 1.27 fold enrichment (6-mer frequency, TF over GST control) in the test with ELF4; 1.2 fold enrichment (6-mer frequency, TF over GST control) in the test with ELK4. Also, the binding signal with ETV2 was 1.37 fold enrichment (6-mer frequency, TF over GST control); with ELF3, 1.27 fold enrichment (6-mer frequency, TF over GST control); with ETV1 it was 1.41 fold enrichment (6-mer frequency, TF over GST control).
On to AACATG, for which the binding signal in the test with FEV is 1.1 fold enrichment (6-mer frequency, TF over GST control); with ETV5 it was 1.23 fold enrichment (6-mer frequency, TF over GST control); in the test with HSF1, 1.1 fold enrichment (6-mer frequency, TF over GST control); with SPIC, 1.28 fold enrichment (6-mer frequency, TF over GST control); in the test with ELF4, 1.23 fold enrichment (6-mer frequency, TF over GST control); in the test with ELK4, 1.25 fold enrichment (6-mer frequency, TF over GST control). Also, the binding signal with ETV2 is 1.19 fold enrichment (6-mer frequency, TF over GST control); with ELF3, 1.26 fold enrichment (6-mer frequency, TF over GST control); with ETV1 it was 1.13 fold enrichment (6-mer frequency, TF over GST control).
With AGATGC, the binding signal with FEV is 1.05 fold enrichment (6-mer frequency, TF over GST control); in the test with ETV5, 1.09 fold enrichment (6-mer frequency, TF over GST control); in the test with HSF1, 1.1 fold enrichment (6-mer frequency, TF over GST control); in the test with SPIC, 1.11 fold enrichment (6-mer frequency, TF over GST control); with ELF4, 1.1 fold enrichment (6-mer frequency, TF over GST control); with ELK4 it was 1.29 fold enrichment (6-mer frequency, TF over GST control). In addition, the binding signal was 1.01 fold enrichment (6-mer frequency, TF over GST control) with ETV2; 1.09 fold enrichment (6-mer frequency, TF over GST control) with ELF3; 1.05 fold enrichment (6-mer frequency, TF over GST control) with ETV1.
Consider TGCCTG, for which the binding signal is 1.16 fold enrichment (6-mer frequency, TF over GST control) in the test with FEV; 1.37 fold enrichment (6-mer frequency, TF over GST control) with ETV5; 1.05 fold enrichment (6-mer frequency, TF over GST control) with HSF1; 1.32 fold enrichment (6-mer frequency, TF over GST control) in the test with SPIC; 1.22 fold enrichment (6-mer frequency, TF over GST control) with ELF4; 1.25 fold enrichment (6-mer frequency, TF over GST control) with ELK4. Moreover, the binding signal with ETV2 was 1.2 fold enrichment (6-mer frequency, TF over GST control); with ELF3, 1.05 fold enrichment (6-mer frequency, TF over GST control); with ETV1 it was 1.49 fold enrichment (6-mer frequency, TF over GST control).
Regarding TGTACG, the binding signal in the test with FEV is 1.2 fold enrichment (6-mer frequency, TF over GST control); with ETV5 it was 1.23 fold enrichment (6-mer frequency, TF over GST control); with HSF1, 1.01 fold enrichment (6-mer frequency, TF over GST control); with SPIC, 1.23 fold enrichment (6-mer frequency, TF over GST control); with ELF4, 1.2 fold enrichment (6-mer frequency, TF over GST control); with ELK4, 1.34 fold enrichment (6-mer frequency, TF over GST control). Also, the binding signal with ETV2 was 1.13 fold enrichment (6-mer frequency, TF over GST control); in the test with ELF3, 1.13 fold enrichment (6-mer frequency, TF over GST control); with ETV1, 1.24 fold enrichment (6-mer frequency, TF over GST control).
As to CGACCA, the binding signal is 1.3 fold enrichment (6-mer frequency, TF over GST control) with FEV; 1.17 fold enrichment (6-mer frequency, TF over GST control) with ETV5; 1.14 fold enrichment (6-mer frequency, TF over GST control) in the test with HSF1; 1.12 fold enrichment (6-mer frequency, TF over GST control) in the test with SPIC; 1.39 fold enrichment (6-mer frequency, TF over GST control) with ELF4; 1.31 fold enrichment (6-mer frequency, TF over GST control) in the test with ELK4. Moreover, the binding signal in the test with ETV2 is 1.35 fold enrichment (6-mer frequency, TF over GST control); with ELF3, 1.32 fold enrichment (6-mer frequency, TF over GST control); with ETV1, 1.23 fold enrichment (6-mer frequency, TF over GST control).
In the case of CCGACG, the binding signal is 1.22 fold enrichment (6-mer frequency, TF over GST control) with FEV; 1.16 fold enrichment (6-mer frequency, TF over GST control) in the test with ETV5; 1.02 fold enrichment (6-mer frequency, TF over GST control) with HSF1; 1.57 fold enrichment (6-mer frequency, TF over GST control) in the test with SPIC; 1.29 fold enrichment (6-mer frequency, TF over GST control) with ELF4; 1.22 fold enrichment (6-mer frequency, TF over GST control) with ELK4. Besides, the binding signal is 1.31 fold enrichment (6-mer frequency, TF over GST control) with ETV2; 1.14 fold enrichment (6-mer frequency, TF over GST control) with ELF3; 1.2 fold enrichment (6-mer frequency, TF over GST control) with ETV1.
